From the antibiotic and cytotoxicity screens of Wong et al. (2023)
In all, about 39,000 compounds went through this assay and about 1,500 (3.8%) were called active. The sample as a whole holds a higher share of actives than the screen did.

What follows are compounds tested on HSkMC (human skeletal muscle cells) (assay: cytotoxicity call (relative viability < 0.9)). Conditions: 10 µM.

| SMILES | cytotoxicity call |
| --- | --- |
| C[C@@H]1CN([C@H](C)CO)C(=O)c2cc(NC(=O)Nc3ccc(C(F)(F)F)cc3)ccc2O[C@@H](C)CCCCO[C@@H]1CN(C)C(=O)Nc1cccc2ccccc12 | inactive |
| C[C@@H]1CN([C@@H](C)CO)C(=O)c2cc(-c3cccc(C#N)c3)cnc2O[C@@H]1CN(C)C(=O)C1CCOCC1 | inactive |
| CCNC(=O)C[C@@H]1C=C[C@@H](NC(=O)C2CC2)[C@@H](CO)O1 | inactive |
| C[C@H](CO)N1C[C@H](C)[C@@H](CN(C)C(=O)Nc2ccc(F)cc2)Oc2ccc(NC(=O)Nc3ccc(C(F)(F)F)cc3)cc2CC1=O | inactive |
| Cc1ccc(S(=O)(=O)Nc2ccc3c(c2)CC(=O)N([C@@H](C)CO)C[C@H](C)[C@H](CN(C)Cc2ccc(Oc4ccccc4)cc2)O3)cc1 | active |
| CCCN(C)C[C@H]1OCCCC[C@H](C)Oc2ccc(NC(=O)Nc3ccc(C(F)(F)F)cc3)cc2C(=O)N([C@@H](C)CO)C[C@H]1C | inactive |
| C1CCN2CC3CC(CN4CCCCC34)C2C1.O=S(=O)(O)O (stereo unspecified) | inactive |
| O=C(C[C@H]1CC[C@H]2[C@@H](COC[C@H](O)CN2C(=O)c2cccnc2)O1)NCc1ccc(-c2ccccc2)cc1 | inactive |
| Cc1noc(C)c1NC(=O)N(C)C[C@H]1Oc2c(NC(=O)NC(C)C)cccc2C(=O)N([C@@H](C)CO)C[C@H]1C | inactive |
| C[C@H](CO)N1C[C@H](C)[C@H](CN(C)Cc2ccc3c(c2)OCO3)Oc2c(NC(=O)Nc3ccc(C(F)(F)F)cc3)cccc2C1=O | inactive |
| C[C@@H]1CCCCO[C@H](CN(C)C(=O)c2ccncc2)[C@H](C)CN([C@@H](C)CO)C(=O)c2cc(NC(=O)C3CCCCC3)ccc2O1 | inactive |
| COc1ccc(NC(=O)N(C)C[C@@H]2Oc3ccc(NC(=O)CCCN(C)C)cc3CC(=O)N([C@H](C)CO)C[C@H]2C)cc1 | inactive |
| C[C@@H]1CCCCO[C@H](CN(C)S(=O)(=O)c2cccs2)[C@H](C)CN([C@@H](C)CO)C(=O)c2cc(NC(=O)Nc3ccc(C(F)(F)F)cc3)ccc2O1 | active |
| C[C@H](CO)N1C[C@H](C)[C@H](CN(C)Cc2ccc(-c3ccccc3)cc2)Oc2ccc(NC(=O)Nc3cccc4ccccc34)cc2C1=O | active |
| C[C@H]1CN([C@@H](C)CO)C(=O)c2cccc(NC(=O)Nc3ccc(C(F)(F)F)cc3)c2O[C@@H]1CN(C)S(=O)(=O)c1ccc(F)cc1 | inactive |
| C[C@H](CO)N1C[C@H](C)[C@H](CN(C)C(=O)CCC(F)(F)F)OCCCC[C@H](C)Oc2ccc(NS(=O)(=O)c3ccccc3)cc2C1=O | inactive |
| CC1CCC2(C(=O)O)CCC3(C)C(=CCC4C5(C)CCC(O)C(C)(C)C5CCC43C)C2C1C (stereo unspecified) | active |
| CNC1C(O)C(NC)C2OC3(O)C(=O)CC(C)OC3OC2C1O.Cl.Cl (stereo unspecified) | inactive |
| C[C@@H]1CCCCO[C@H](CN(C)C(=O)Cc2ccccc2)[C@H](C)CN([C@@H](C)CO)C(=O)c2cc(NS(=O)(=O)c3cccs3)ccc2O1 | inactive |
| NC(=O)C1N=CN([C@@H]2O[C@H](CO)[C@@H](O)[C@H]2O)C1=O (stereo partly specified) | inactive |
| NC(=O)c1ccco1 | inactive |

| SMILES | cytotoxicity call |
| --- | --- |
| C[C@@H]1CN([C@@H](C)CO)C(=O)Cc2cc(NC(=O)Nc3ccccc3)ccc2O[C@@H]1CN(C)Cc1ccc(Cl)c(Cl)c1 | active |
| COc1ccc(cc1)CN1CC[C@]2(CC1)CN([C@@H](CO)c1[nH]c3cc(ccc3c12)OC)C(=O)Nc1ccc(cc1)F | inactive |
| Cc1cccc([C@@H](N)c2nccn2C)c1 | inactive |
| C[C@@H]1CN([C@@H](C)CO)C(=O)c2cc(NC(=O)Nc3ccc(C(F)(F)F)cc3)ccc2O[C@@H](C)CCCCO[C@H]1CN(C)C(=O)Nc1cccc2ccccc12 | inactive |
| C[C@@H]1CN([C@H](C)CO)C(=O)Cc2cc(NC(=O)Cc3ccccc3)ccc2O[C@@H]1CN(C)Cc1ccc(Cl)c(Cl)c1 | active |
| C[C@H](CO)N1C[C@H](C)[C@@H](CN(C)C(=O)Nc2ccc(C(F)(F)F)cc2)Oc2ccc(NC(=O)Cc3cn(C)c4ccccc34)cc2C1=O | inactive |
| COc1ccc([Si](C)(C)[C@H]2[C@H](CCO)O[C@@]3(C(=O)N(Cc4cccc(N5C(=O)c6cccc7cccc5c67)c4)c4ccccc43)[C@@H]2C)cc1 | inactive |
| C[C@H](CO)N1C[C@H](C)[C@H](CN(C)C(=O)NC2CCCCC2)Oc2c(NC(=O)Nc3cccc4ccccc34)cccc2C1=O | active |
| CCC(=C/[C@H](C)C/C=C/C(C)=C/[C@@H](C)C(=O)[C@@H](C)[C@H](O)[C@@H](C)C/C(C)=C/C(=O)O)/C=C/[C@@H]1OC(=O)C=C[C@@H]1C | active |
| COCCCNC(=O)[C@@]1(Sc2ccc(C)cc2)CC(=O)N(Cc2ccccc2C(F)(F)F)[C@@H]1c1ccc(CO)cc1 | inactive |
| C[C@@H]1CC[C@@]2(OC1)O[C@H]1C[C@H]3[C@H]4C[C@@H](O)[C@H]5C[C@@H](O[C@@H]6O[C@H](CO)[C@H](O[C@@H]7O[C@H](CO)[C@@H](O)[C@H](O[C@@H]8OC[C@@H](O)[C@H](O)[C@H]8O)[C@H]7O[C@@H]7O[C@H](CO)[C@@H](O[C@@H]8O[C@H](CO)[C@@H](O)[C@H](O)[C@H]8O)[C@H](O)[C@H]7O)[C@H](O)[C@H]6O)CC[C@]5(C)[C@@H]4CC[C@]3(C)[C@H]1[C@@H]2C | active |
| O=C(O)C[C@@H](O)C(=O)O | inactive |
| CC(C)NC(=O)Nc1ccc2c(c1)C(=O)N([C@@H](C)CO)C[C@@H](C)[C@H](CN(C)S(=O)(=O)c1cn(C)cn1)OCCCC[C@@H](C)O2 | inactive |
| Cc1noc(C)c1NC(=O)Nc1ccc2c(c1)C(=O)N([C@@H](C)CO)C[C@@H](C)[C@H](CN(C)C(=O)Nc1cccc3ccccc13)OCCCC[C@@H](C)O2 | active |
| C[C@H](CO)N1C[C@H](C)[C@H](CN(C)Cc2ccc(C(F)(F)F)cc2)Oc2c(NC(=O)Nc3ccc4c(c3)OCO4)cccc2C1=O | inactive |
| CC(C)NC(=O)N1Cc2cc(C(=O)NC3CCCCC3)nc(-c3cccc(-c4cccnc4)c3)c2[C@@H]1CCO | inactive |
| CCn1nc(C)c([C@@H](C)N)c1C | inactive |
| COc1ccc(CCN2C(=O)[C@@]3(c4ccc([N+](=O)[O-])cc4)CC(=O)N(CC45CC6CC(CC(C6)C4)C5)[C@@H]3c3ccc(CO)cc32)cc1 | inactive |
| C[C@@H]1CN([C@@H](C)CO)C(=O)Cc2cc(NC(=O)Cc3cn(C)c4ccccc34)ccc2O[C@@H]1CN(C)Cc1ccc(-c2ccccc2)cc1 | inactive |
| O=C(O)c1ccc(N2CCCS2(=O)=O)cc1 | inactive |
| C[C@H](CO)N1C[C@H](C)[C@H](CN(C)C(=O)Nc2ccc(C(F)(F)F)cc2)OCCCC[C@H](C)Oc2ccc(NC(=O)Cc3ccccc3)cc2C1=O | inactive |

| SMILES | cytotoxicity call |
| --- | --- |
| COc1ccc(S(=O)(=O)N(C)C[C@@H]2Oc3ccc(NC(=O)c4ccncc4)cc3CC(=O)N([C@H](C)CO)C[C@H]2C)cc1 | inactive |
| C[C@@H]1CN([C@@H](C)CO)C(=O)c2cc(NC(=O)Nc3ccc(F)cc3)ccc2O[C@@H]1CN(C)C(=O)Nc1cccc2ccccc12 | active |
| C[C@H](CO)N1C[C@H](C)[C@@H](CN(C)Cc2ccc(C(F)(F)F)cc2)Oc2ccc(NC(=O)Nc3ccccc3)cc2C1=O | inactive |
| Cc1ccc(S(=O)(=O)Nc2ccc3c(c2)C(=O)N([C@H](C)CO)C[C@H](C)[C@@H](CN(C)C(=O)Nc2ccc(F)cc2)OCCCC[C@H](C)O3)cc1 | inactive |
| C[C@@H]1CN([C@@H](C)CO)S(=O)(=O)c2ccc(-c3cccnc3)cc2O[C@@H]1CN(C)C(=O)NC1CCCC1 | inactive |
| C[C@H](CO)N1C[C@H](C)[C@@H](CN(C)Cc2ccc(C(=O)Nc3ccccc3N)cc2)Oc2ccc(NC(=O)CCN3CCOCC3)cc2CC1=O | inactive |
| CC(CCC(=O)O)C1CCC2C3C(O)CC4CC(O)CCC4(C)C3CCC12C (stereo unspecified) | inactive |
| C[C@@H]1CN([C@@H](C)CO)C(=O)c2cc(NC(=O)Nc3ccc(F)cc3)ccc2O[C@H]1CN(C)Cc1ccc(Cl)c(Cl)c1 | inactive |
| COc1ccc(S(=O)(=O)Nc2ccc3c(c2)CC(=O)N([C@H](C)CO)C[C@H](C)[C@@H](CN(C)S(=O)(=O)c2ccccc2)O3)cc1 | inactive |
| Cc1ccc(S(=O)(=O)N(C)C[C@@H]2OCCCC[C@@H](C)Oc3ccc(NC(=O)Nc4cccc5ccccc45)cc3C(=O)N([C@H](C)CO)C[C@@H]2C)cc1 | inactive |
| C[C@@H]1CCCCO[C@@H](CN(C)S(C)(=O)=O)[C@H](C)CN([C@@H](C)CO)C(=O)c2cc(NC(=O)CCCN(C)C)ccc2O1 | inactive |
| Cl.N=C(NN=Cc1ccc(Cl)cc1)NN=Cc1ccc(Cl)cc1 | active |
| C[C@@H]1CN([C@@H](C)CO)C(=O)c2cccc(NC(=O)Nc3ccc(C(F)(F)F)cc3)c2O[C@@H]1CN(C)Cc1ccc2c(c1)OCO2 | inactive |
| CN(C)CCCNC(=O)C[C@H]1C=C[C@@H](NS(=O)(=O)c2ccccc2)[C@@H](CO)O1 | inactive |
| C[C@H](CO)N1C[C@H](C)[C@@H](CN(C)Cc2ccc(C(=O)Nc3ccccc3N)cc2)Oc2ccc(NC(=O)Nc3ccc(F)cc3)cc2CC1=O | inactive |
| C[C@H]1CN([C@@H](C)CO)C(=O)Cc2cc(NC(=O)Cc3ccccc3)ccc2O[C@@H]1CN(C)Cc1ccc(C(F)(F)F)cc1 | active |
| Cc1cc(C(=O)Nc2cccc3c2O[C@H](CN(C)Cc2ccc4c(c2)OCO4)[C@@H](C)CN([C@@H](C)CO)C3=O)n(C)n1 | inactive |
| C[C@H](CO)N1C[C@H](C)[C@@H](CN(C)C(=O)C2CCCCC2)OCCCC[C@H](C)Oc2ccc(NS(=O)(=O)c3cccs3)cc2C1=O | inactive |
| C[C@H]1CN([C@@H](C)CO)C(=O)c2cccc(NC(=O)Nc3ccc(C(F)(F)F)cc3)c2O[C@H]1CN(C)C(=O)Nc1ccc(C(F)(F)F)cc1 | inactive |
